Screening results (PubChem)
RORg inh: qHTS for inhibitors of ROR gamma transcriptional activity. Drosophila S2 Gal4-RORgamma UAS-luciferase reporter, 20 h. 310,000 tested, 5.4% active. Potency, µM (titrated, usually from 53.6 µM), for inactives: at the top dose activity change, negative = inhibition, actives largely listed as inhibitors. AID 2551, 2010. Nuclear receptor ROR-gamma (Mus musculus), P51450; also: potency is read from the fitted curve at half-maximal effect; nearly all actives have a fitted effect of over 60% in size
Target sequence (P51450 whole entry, looked up, the tested form may be a part): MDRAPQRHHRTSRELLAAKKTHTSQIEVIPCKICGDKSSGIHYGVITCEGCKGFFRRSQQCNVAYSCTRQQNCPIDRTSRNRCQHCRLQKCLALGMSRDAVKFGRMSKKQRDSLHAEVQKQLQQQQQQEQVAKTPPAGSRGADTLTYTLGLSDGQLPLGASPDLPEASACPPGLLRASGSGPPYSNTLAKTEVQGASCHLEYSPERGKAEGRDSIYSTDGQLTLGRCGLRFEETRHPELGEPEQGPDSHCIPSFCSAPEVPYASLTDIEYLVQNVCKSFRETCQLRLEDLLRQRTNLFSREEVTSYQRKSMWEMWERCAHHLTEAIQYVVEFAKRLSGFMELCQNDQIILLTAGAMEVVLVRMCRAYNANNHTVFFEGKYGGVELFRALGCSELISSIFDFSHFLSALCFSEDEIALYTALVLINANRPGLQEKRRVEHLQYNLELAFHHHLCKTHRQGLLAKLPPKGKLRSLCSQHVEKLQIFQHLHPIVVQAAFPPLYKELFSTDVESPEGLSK
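Compounds are pin-transferred onto Drosophila Schneider cells expressing a copper-inducible Gal4–ROR gamma transactivation domain fusion. After 1 hr, copper sulfate is added to 700 uM final; luciferase is read 20 hr later.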
IL-1B inflam inh: qHTS for Inhibitors of Inflammasome Signaling: IL-1-beta AlphaLISA Primary Screen | activity change, % at 57.5 µM | THP-1 LPS/ATP IL-1B secretion, AlphaLISA, 16 h; stronger effect = lower value | 360,000 tested, 4.7% active; in the data active = activity change below about -50%; inconclusive = mostly about -30% to -49%
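Secreted IL-1B measured by AlphaLISA bead assay after 16 h compound exposure of THP-1 cells; compounds (final up to 57.5 uM) added 1 h before LPS (250 ng/mL) and ATP (1.25 mM) stimulation; lower signal means less secretion.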
LDHA block: qHTS assay for inhibitors of human lactate dehydrogenase. activity change, % (values are at about 110 or 230 µM). 480,000 tested, 0.15% active. L-lactate dehydrogenase A chain (Homo sapiens), P00338. AID 1347041, 2019. purified LDHA, NADH/diaphorase-resazurin fluorescence; stronger effect = lower value; in the data active = activity change below about -30%; inconclusive = mostly about -25% to -30%;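 also: plate controls were DMSO wells for no effect and wells without enzyme for full effect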
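Human LDH5 at 2 nM final in Tris HCl pH 7.4 with 0.06 mM NADH and 0.2 mM pyruvate, reacted 5 minutes at room temperature. Remaining NADH coupled via diaphorase/resazurin; resorufin fluorescence read at 0 and 20 minutes, normalized to enzyme-free and DMSO wells.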
VP16 counter: VP16 counterscreen qHTS for inhibitors of ROR gamma transcriptional activity; Drosophila S2 Gal4-VP16 UAS-luciferase, luminescence, 20 h; Potency, µM (top dose mostly 53.6 µM), for the others: top-dose activity, negative = inhibition, actives largely listed as inhibitors; 310,000 tested, 3.5% active; AID 2546, 2010;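 also: Gal4-VP16 expression switched on by copper sulfate through the metallothionein promoter; potency is read from the fitted curve at half-maximal effect; nearly all actives have a fitted effect of over 50% in size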
TDP1 cell noCPT: qHTS for Inhibitors of human tyrosyl-DNA phosphodiesterase 1 (TDP1): qHTS in cells in absence of CPT; DT40 Tdp1-/- hTDP1 cells, no CPT, ATP luminescence, 48 h; Potency, µM (doses to about 46.2 µM), for inactives: at the top dose activity change, negative = growth inhibition, most hits filed as inhibitors; 420,000 tested, 15% active; AID 686978, 2013; also: potency is read from the fitted curve at half-maximal effect; nearly all actives have a fitted effect of over 55% in size
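Chicken DT40 Tdp1-/- cells complemented with human TDP1, screened without camptothecin (DMSO vehicle only), 400 cells/well. Compounds pin-transferred, cells incubated at 37 °C for at least 48 hr. Growth read as ATP-dependent luminescence (CellTiter-Glo, 30 min at RT).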
TDP1 cell CPT: qHTS for Inhibitors of human tyrosyl-DNA phosphodiesterase 1 (TDP1): qHTS in cells in presence of CPT. chicken DT40 Tdp1-/-;hTDP1 cells + 20 nM CPT, ATP luminescence, 48 h. Potency, µM (highest dose often 46.2 µM), without a hit: at the highest dose activity change, negative = growth inhibition, usual class: inhibitors. 420,000 tested, 12% active. AID 686979, 2013; also: potency is read from the fitted curve at half-maximal effect; nearly all actives have a fitted effect of over 55% in size
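Chicken DT40 Tdp1-/- cells stably complemented with human TDP1 were seeded at 400 cells/well in medium containing 20 nM camptothecin, exposed to pin-transferred compounds, and grown at 37 °C for at least 48 hr. Viability was read as ATP luminescence.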
* = called active by the depositor; [ ] = another dose, or the depositor's remark. Compounds with a hit are over-represented: about 18% of the library has one in this group of screens. Unless noted, calls follow the shape of the dose curve; as a rule, active = well fitted curve in the direction sought with a large enough effect; inconclusive = small, poorly fitted or top-dose-only effect, or another doubt; inactive = no such curve, though single readings can be large; an effect the other way counts as inactive or inconclusive. Unless noted, % is scaled to controls: 0 for no effect and ±100 for the full control effect.

`O=C1NC(=S)S/C1=C\c1ccc(SCc2ccco2)o1` gave RORg inh -20%, IL-1B inflam inh 4, LDHA block -6, VP16 counter inconclusive, TDP1 cell noCPT inconclusive and TDP1 cell CPT 18µM*.
`CC(C#N)Sc1nnc(Nc2ccccc2F)s1` (configuration not stated) gave LDHA block 4.
`Cc1ccccc1NC(=O)c1c(C)nc(SCC(=O)OCc2ccccc2)c(C#N)c1-c1ccc(F)cc1` gave RORg inh 12%, IL-1B inflam inh 6, LDHA block -9, VP16 counter -7%, TDP1 cell noCPT 15µM* and TDP1 cell CPT inconclusive.
CCc1ccc(-c2nc(COC(=O)c3c(C)nsc3N)cs2)cc1 was read as LDHA block 10.
For COc1ccc(-c2cc(C(F)(F)F)c(C#N)c(SCC(=O)Nc3ccc(F)cc3)n2)cc1 the results were LDHA block -16, TDP1 cell noCPT -29% and TDP1 cell CPT -3%.
For Cc1ccc(OCC(=O)Nc2ccc3nc(SCC(=O)N4CCCC4)sc3c2)cc1 the results were LDHA block -5, TDP1 cell noCPT 21µM* and TDP1 cell CPT inconclusive.
Screening O=C(CN1CCN(C/C=C/c2ccccc2)CC1)Nc1cc([N+](=O)[O-])ccc1Cl returned RORg inh -76%, IL-1B inflam inh 6, LDHA block -23, VP16 counter inconclusive, TDP1 cell noCPT 26µM* and TDP1 cell CPT inconclusive.
`COC(=O)c1scc(C)c1NC(=O)c1ccc(Cl)cc1` gave RORg inh -20%, IL-1B inflam inh 6, LDHA block -5, VP16 counter 0%, TDP1 cell noCPT inconclusive and TDP1 cell CPT -8%.
Screening CC(=O)c1ccc(NC(=O)Cn2cc(C(C)=O)c3ccccc32)cc1 returned LDHA block 7.
For CC(C)N(Cc1nc(-c2ccccc2)no1)C(=O)C(Cl)(Cl)Cl the results were RORg inh 27%, IL-1B inflam inh inconclusive, LDHA block -7, VP16 counter -15%, TDP1 cell noCPT -28% and TDP1 cell CPT 3%.
For CCOc1ccc(C2CCCN2C(=O)c2nn(C)c(=O)c3ccccc23)cc1 (configuration not stated) the results were LDHA block -4.
Screening CN(C)CC(C(=O)c1ccccc1)c1ccccc1 (configuration not stated) returned RORg inh 7.1µM*, IL-1B inflam inh -101*, LDHA block -2, VP16 counter 7.1µM*, TDP1 cell noCPT 1.5µM* and TDP1 cell CPT 1.2µM*.
For O=C(O)CCC(=O)Nc1ccc(C(=O)OC2CCCCC2)cc1 the results were RORg inh 18µM*, IL-1B inflam inh 19, LDHA block -8, VP16 counter inconclusive, TDP1 cell noCPT -14% and TDP1 cell CPT 2%.
`CC(=O)NCc1ccc(-c2csc(Nc3ccc(F)cc3)n2)s1` gave LDHA block 6.
Screening COc1ccc(N=CC2=C(O)CC(c3ccccc3)CC2=O)c(OC)c1 (configuration not stated) returned RORg inh 61%, IL-1B inflam inh 4, LDHA block -4, VP16 counter -11%, TDP1 cell noCPT 15µM* and TDP1 cell CPT 18µM*.
For CC(=O)Nc1ccc(SCC(=O)Nc2ccccc2-c2ccccc2)cc1 the results were RORg inh 12%, IL-1B inflam inh 25, LDHA block 3, VP16 counter -7%, TDP1 cell noCPT 23µM* and TDP1 cell CPT inconclusive.
